Binding signal data for 20 molecules are collected here from paper PMC9911399, “Two distinct binding modes provide the RNA-binding protein RbFox with extraordinary sequence specificity”.

First the molecules themselves.
B1: UCGCAGG (DNA:RNA)
RNA: GGGAGACCGGAAUUCAGAUUGUCCUCGCAGGUUAAAUCCCGUCGUAGCCACCA
DNA 1: CAATCTGAATTCCGGTCTCCC
DNA 2: TGGTGGCTACGACGGGATT
B2: UACAUAC (DNA:RNA)
RNA: B1 RNA with C26A, G27C, C28A, A29U, G30A, G31C
DNA 1: CAATCTGAATTCCGGTCTCCC
DNA 2: TGGTGGCTACGACGGGATT
B3: GGUAUUA (DNA:RNA)
RNA: GGGAGACCGGAAUUCAGAUUGUCCGGUAUUAUUAAAUCCCGUCGUAGCCACCA
DNA 1: CAATCTGAATTCCGGTCTCCC
DNA 2: TGGTGGCTACGACGGGATT
B4: GGUAAUG (DNA:RNA)
RNA: B3 RNA with U29A, A31G
DNA 1: CAATCTGAATTCCGGTCTCCC
DNA 2: TGGTGGCTACGACGGGATT
B5: UUAGUUG (DNA:RNA)
RNA: B3 RNA with G25U, G26U, U27A, A28G, A31G
DNA 1: CAATCTGAATTCCGGTCTCCC
DNA 2: TGGTGGCTACGACGGGATT
B6: AUGCCAC (DNA:RNA)
RNA: B1 RNA with U25A, C26U, A29C, G30A, G31C
DNA 1: CAATCTGAATTCCGGTCTCCC
DNA 2: TGGTGGCTACGACGGGATT
B7: GUUACCC (DNA:RNA)
RNA: B3 RNA with G26U, U29C, U30C, A31C
DNA 1: CAATCTGAATTCCGGTCTCCC
DNA 2: TGGTGGCTACGACGGGATT
B8: UGGGUGA (DNA:RNA)
RNA: B3 RNA with G25U, U27G, A28G, U30G
DNA 1: CAATCTGAATTCCGGTCTCCC
DNA 2: TGGTGGCTACGACGGGATT
B9: UGGGGCG (DNA:RNA)
RNA: B1 RNA with C26G, C28G, A29G, G30C
DNA 1: CAATCTGAATTCCGGTCTCCC
DNA 2: TGGTGGCTACGACGGGATT
B10: CCCUGGG (DNA:RNA)
RNA: B1 RNA with U25C, G27C, C28U, A29G
DNA 1: CAATCTGAATTCCGGTCTCCC
DNA 2: TGGTGGCTACGACGGGATT
B11: UGGGUGC (DNA:RNA)
RNA: B1 RNA with C26G, C28G, A29U, G31C
DNA 1: CAATCTGAATTCCGGTCTCCC
DNA 2: TGGTGGCTACGACGGGATT
B12: UGGGCGU (DNA:RNA)
RNA: B1 RNA with C26G, C28G, A29C, G31U
DNA 1: CAATCTGAATTCCGGTCTCCC
DNA 2: TGGTGGCTACGACGGGATT
B13: CCUGGUG (DNA:RNA)
RNA: B3 RNA with G25C, G26C, A28G, U29G, A31G
DNA 1: CAATCTGAATTCCGGTCTCCC
DNA 2: TGGTGGCTACGACGGGATT
B14: CUGGGUG (DNA:RNA)
RNA: B1 RNA with U25C, C26U, C28G, A29G, G30U
DNA 1: CAATCTGAATTCCGGTCTCCC
DNA 2: TGGTGGCTACGACGGGATT
B15: UGGUGCU (DNA:RNA)
RNA: B1 RNA with C26G, C28U, A29G, G30C, G31U
DNA 1: CAATCTGAATTCCGGTCTCCC
DNA 2: TGGTGGCTACGACGGGATT
B16: UGGCGUU (DNA:RNA)
RNA: B1 RNA with C26G, A29G, G30U, G31U
DNA 1: CAATCTGAATTCCGGTCTCCC
DNA 2: TGGTGGCTACGACGGGATT
B17: CUAAUAC (DNA:RNA)
RNA: B3 RNA with G25C, G26U, U27A, U30A, A31C
DNA 1: CAATCTGAATTCCGGTCTCCC
DNA 2: TGGTGGCTACGACGGGATT
B18: UUAAUCA (DNA:RNA)
RNA: B3 RNA with G25U, G26U, U27A, U30C
DNA 1: CAATCTGAATTCCGGTCTCCC
DNA 2: TGGTGGCTACGACGGGATT
B19: UUUGCUU (DNA:RNA)
RNA: B3 RNA with G25U, G26U, A28G, U29C, A31U
DNA 1: CAATCTGAATTCCGGTCTCCC
DNA 2: TGGTGGCTACGACGGGATT
B20: CCAAUGG (DNA:RNA)
RNA: B1 RNA with U25C, G27A, C28A, A29U
DNA 1: CAATCTGAATTCCGGTCTCCC
DNA 2: TGGTGGCTACGACGGGATT

Where a chain is given by its changes, count along the chain named. The full ranking holds about 16,000 sequences; the median of “ka relative to ugcaugu” is about 0.0091, and the highest 2% start at about 0.032. This excerpt belongs to a sample that is enriched for the highest values.

The target of this test is T1, RBFOX1 RRM (Homo sapiens, UniProt Q9NWB1 109-208).
T1 sequence: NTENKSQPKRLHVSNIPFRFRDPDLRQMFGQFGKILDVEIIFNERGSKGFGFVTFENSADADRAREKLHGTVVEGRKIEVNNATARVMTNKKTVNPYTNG
Kind of test: EMSA; HiTS-Eq, 1 nM pool, 10 min; buffer printed only for the single-RNA assays: 10 mM Tris pH 7.5, 150 mM NaCl, 3.4 mM EDTA, 0.001% NP-40, 30 C. Particulars: tags: His6 N-terminal (pET28a); label: 5' 32P. In outline: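 Relative association constants, normalised to the cognate motif, were derived by comparing read counts of each RNA species with those of the control reaction. The RNA sequenced was the free fraction, separated by 8% native PAGE after a 10 min equilibration in 50 µL of 1 nM 5′-radiolabelled RNA (7 randomized nucleotides) with increasing concentrations of purified wild-type or mutant RbFox RRM.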
In general terms: A gel shift assay detects complexes by their altered migration in electrophoresis.
As to B1, the binding signal is 0.0168 KA relative to UGCAUGU.
On to B2, for which the binding signal is 0.00108 KA relative to UGCAUGU.
Consider B3, for which the binding signal is 0.00455 KA relative to UGCAUGU.
Consider B4, for which the binding signal is 0.0152 KA relative to UGCAUGU.
With B5, the binding signal was 0.0187 KA relative to UGCAUGU.
B6: the binding signal was 0.0065 KA relative to UGCAUGU.
With B7, the binding signal was 0.0047 KA relative to UGCAUGU.
To B8 belongs 0.0273 KA relative to UGCAUGU; to B9, 0.0294 KA relative to UGCAUGU.
To B10 belongs 0.00714 KA relative to UGCAUGU.
With B11, the binding signal was 0.0429 KA relative to UGCAUGU.
For the molecule B12, the binding signal is 0.0388 KA relative to UGCAUGU.
In the case of B13, the binding signal was 0.0199 KA relative to UGCAUGU.
B14: the binding signal is 0.0408 KA relative to UGCAUGU.
To B15 belongs 0.0292 KA relative to UGCAUGU.
The result for B16 reads 0.0221 KA relative to UGCAUGU; that for B17, 0.00176 KA relative to UGCAUGU.
Regarding B18, the binding signal is 0.00562 KA relative to UGCAUGU.
Turning to B19, the binding signal was 0.0228 KA relative to UGCAUGU.
Turning to B20, the binding signal is 0.00975 KA relative to UGCAUGU.
